These results are taken from PubChem BioAssay.

Assay [1] can be described thus: small molecules captured by biotinylated probe aFSTL3 – biochemical, small-molecule microarray, fluorescence 635/667, stem cell growth factor project, primary screen (AID 1064).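 Also: measures binding of the biotinylated anti-FSTL3 antibody to printed compounds.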 The following applies: higher = more signal.
The nature of assay [2]: binders from COS7 lysate, DM2A8 probe, primary screen, torsin A project, cell lysate, small-molecule microarray, fluorescence 635/667 (AID 1065). Particulars: higher = more signal, COS7 lysate expressing mutant human TOR1A.
A short description of assay [3]: small molecules captured by biotinylated probe aFGF2 – biochemical, small-molecule microarray, fluorescence 635/667, stem cell growth factor project, primary screen (AID 1067).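 Also: measures binding of biotinylated aFGF2 protein to printed compounds on slides; z-score merges feature fluorescence and signal-to-noise across triplicate slides.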 Particulars: higher = more signal.
A short description of assay [4]: small molecules captured by biotinylated probe aFGF10 – biochemical, small-molecule microarray, fluorescence 635/667, stem cell growth factor project, primary screen (AID 1071).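 Also: score merges 667 nm spot intensity and signal to noise from triplicate slides.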 Particulars: higher = more signal.
For assay [5], the target named is Neurogenic locus notch homolog protein 2 (Homo sapiens) (UniProt Q04721). Put plainly: small molecules binding Notch2 protein – biochemical, small-molecule microarray, 635 nm fluorescence, stem cell growth factors, primary screen (AID 1073). Particulars: higher = more signal.
The target in assay [6] is Pro-neuregulin-1, membrane-bound isoform (Homo sapiens) (UniProt Q02297). The assay can be described thus: small molecules binding neuregulin-1 protein – biochemical, small-molecule microarray, fluorescence 635/667, psychiatric disease protein project, primary screen (AID 1075).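 Also: score combines 667 nm spot fluorescence with signal to noise.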 Particulars: NRG1 binding, 635 nm fluorescence, higher = more signal.
In assay [7] the test system is Neuregulin-1 EGF-like domain. Put plainly: small molecules binding NRG1 EGF domain – biochemical, small-molecule microarray, 635 nm fluorescence, primary screen (AID 1081).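 Also: binding of the protein to compounds printed on small-molecule microarray slides.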 Particulars: higher = more signal.
Assay [8] can be described thus: FRG1 expression reporter modulators in myotubes – cell-based, C2C12 myotubes, firefly/Renilla luciferase, luminescence, FRG1 inhibition for FSHD, primary screen (AID 1084). The following applies: FRG1 promoter luciferase, higher = more signal, called active from +8 up or from −8 down.
Assay [9] in a line: small molecules captured by biotinylated probe aFST – biochemical, small-molecule microarray, fluorescence 635/667, stem cell growth factor project, primary screen (AID 1086).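 Also: score merges 667 nm fluorescence with signal-to-noise of each printed compound spot.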 The following applies: higher = more signal.
The nature of assay [10]: binders of probe aHhip on microarray, primary screen, stem cell growth factor project, biochemical, small-molecule microarray, fluorescence 635/667 (AID 1087).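 Also: score merges spot fluorescence at 667nm with spot signal to noise ratio.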 Particulars: higher = more signal.
Assay [11] deals with PRMT1 (protein arginine N-methyltransferase 1). The assay can be described thus: small molecules binding arginine methyltransferase PRMT1 – biochemical, small-molecule microarray, 635 nm fluorescence, primary screen (AID 1088).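 Also: binding of Prmt1 protein to compounds spotted on small-molecule microarray slides.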 Particulars: higher = more signal.
A short description of assay [12]: growth effects on S. cerevisiae YJM789 – YJM789 clinical isolate, OD600, 24 h, basal, primary screen (AID 1089).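 Also: growth of clinical yeast isolate S. cerevisiae YJM 789 seeded 1000 cells per well; test concentration not given here.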 The following applies: higher = more signal, called active from +8 up or from −8 down.
A short description of assay [13]: S. pombe growth modifiers, basal conditions – strain 972, OD600, 24 h, no modulator, primary screen (AID 1090).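 Also: basal condition with compound alone and no growth modifier present; test concentration not given here.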 The following applies: S. pombe 972 growth, higher = more signal, called active from +8 up or from −8 down.
The nature of assay [14]: budding yeast growth modifiers under rapamycin – strain BY4716, OD600, 96 h, primary screen (AID 1091). Also: test concentration not given here. The following applies: S. cerevisiae BY4716 + rapamycin, higher = more signal, called active from +8 up or from −8 down.
Assay [15] addresses Torsin-1A-interacting protein 2 (Homo sapiens) (UniProt Q8NFQ8). The assay can be described thus: small molecules binding lysate-expressed LULL1 – cell lysate, human LULL1 lysate, 635/667 nm fluorescence, primary screen (AID 1092).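 Also: probe is lysate of COS7 cells overexpressing human LULL1; score merges per-feature 667 nm fluorescence with signal-to-noise.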 The following applies: small-molecule microarray, hLULL1 lysate binding, 635 nm fluorescence; higher = more signal.
Assay [16] is described as follows: optical density change of DRC41 E. coli – strain DRC41, OD650, 24 h, E. coli filamentation project, primary screen (AID 1093).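 Also: MC1000 strain lacking acrAB efflux and sulA so SOS filamentation is blocked; test concentration not given here.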 The following applies: E. coli DRC41 growth, higher = more signal, called active from +8 up or from −8 down.
Assay [17] in a line: probe aLefty2 binding to arrayed compounds – biochemical, biotinylated probe, 635/667 nm fluorescence, primary screen (AID 1094).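 Also: score merges spot fluorescence near 667 nm with spot signal-to-noise ratio.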 The following applies: small-molecule microarray, higher = more signal.
Assay [18] has as its system Noggin (protein binding on small-molecule microarray). Put plainly: small molecules binding Noggin protein – biochemical, 635/667 nm fluorescence, primary screen (AID 1095).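 Also: score merges 667 nm feature fluorescence with signal to noise over triplicate slides.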 Particulars: 635 nm fluorescence, higher = more signal.
Assay [19] deals with Neurogenic locus notch homolog protein 3 (Homo sapiens) (UniProt Q9UM47). Put plainly: small molecules binding NOTCH3 protein – biochemical, 635/667 nm fluorescence, primary screen (AID 1096). Particulars: small-molecule microarray, 635 nm fluorescence, higher = more signal.
Assay [20] can be described thus: probe aEGFR binding to arrayed compounds – biochemical, biotinylated probe, 635/667 nm fluorescence, primary screen (AID 1097).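 Also: probe is a biotinylated anti-EGFR antibody binding compounds printed on slides; score combines fluorescence near 667 nm and signal to noise of each spot.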 Particulars: small-molecule microarray, higher = more signal.

Molecules are shown by their SMILES. Activity calls are given as the source filed them.

Torsin-1A-interacting protein 2 (Homo sapiens), sequence (Q8NFQ8 whole entry, looked up): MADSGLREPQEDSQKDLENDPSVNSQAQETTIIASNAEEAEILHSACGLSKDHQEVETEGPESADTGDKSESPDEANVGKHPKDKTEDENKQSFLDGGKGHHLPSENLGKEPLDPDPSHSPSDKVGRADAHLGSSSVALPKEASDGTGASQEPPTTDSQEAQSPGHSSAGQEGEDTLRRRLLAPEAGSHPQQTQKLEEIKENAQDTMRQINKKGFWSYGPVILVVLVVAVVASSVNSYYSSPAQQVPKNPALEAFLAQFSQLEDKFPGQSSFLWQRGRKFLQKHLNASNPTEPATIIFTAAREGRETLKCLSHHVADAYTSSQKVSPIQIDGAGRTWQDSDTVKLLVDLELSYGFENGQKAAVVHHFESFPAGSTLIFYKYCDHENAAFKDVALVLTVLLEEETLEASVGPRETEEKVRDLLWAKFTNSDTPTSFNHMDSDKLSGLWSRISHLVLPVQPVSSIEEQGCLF
Pro-neuregulin-1, membrane-bound isoform (Homo sapiens), sequence (Q02297 whole entry, looked up, the tested form may be a part, canonical isoform): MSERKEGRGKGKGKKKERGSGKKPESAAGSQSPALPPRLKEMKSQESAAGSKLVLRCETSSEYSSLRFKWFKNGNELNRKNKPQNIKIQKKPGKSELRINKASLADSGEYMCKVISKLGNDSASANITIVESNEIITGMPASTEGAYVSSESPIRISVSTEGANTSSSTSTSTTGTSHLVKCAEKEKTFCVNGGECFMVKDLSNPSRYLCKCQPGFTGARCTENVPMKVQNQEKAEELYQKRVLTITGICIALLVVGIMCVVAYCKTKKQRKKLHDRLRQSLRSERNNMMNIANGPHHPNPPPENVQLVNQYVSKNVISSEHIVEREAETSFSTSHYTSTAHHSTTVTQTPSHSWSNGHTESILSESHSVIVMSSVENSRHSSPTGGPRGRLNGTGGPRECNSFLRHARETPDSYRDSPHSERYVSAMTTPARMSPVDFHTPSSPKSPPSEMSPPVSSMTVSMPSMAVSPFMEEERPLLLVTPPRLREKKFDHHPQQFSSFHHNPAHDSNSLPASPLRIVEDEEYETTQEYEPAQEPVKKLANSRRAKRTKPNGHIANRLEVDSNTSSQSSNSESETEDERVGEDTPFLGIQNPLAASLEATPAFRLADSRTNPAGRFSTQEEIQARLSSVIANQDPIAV
Neurogenic locus notch homolog protein 2 (Homo sapiens), sequence (Q04721 whole entry, looked up, canonical isoform): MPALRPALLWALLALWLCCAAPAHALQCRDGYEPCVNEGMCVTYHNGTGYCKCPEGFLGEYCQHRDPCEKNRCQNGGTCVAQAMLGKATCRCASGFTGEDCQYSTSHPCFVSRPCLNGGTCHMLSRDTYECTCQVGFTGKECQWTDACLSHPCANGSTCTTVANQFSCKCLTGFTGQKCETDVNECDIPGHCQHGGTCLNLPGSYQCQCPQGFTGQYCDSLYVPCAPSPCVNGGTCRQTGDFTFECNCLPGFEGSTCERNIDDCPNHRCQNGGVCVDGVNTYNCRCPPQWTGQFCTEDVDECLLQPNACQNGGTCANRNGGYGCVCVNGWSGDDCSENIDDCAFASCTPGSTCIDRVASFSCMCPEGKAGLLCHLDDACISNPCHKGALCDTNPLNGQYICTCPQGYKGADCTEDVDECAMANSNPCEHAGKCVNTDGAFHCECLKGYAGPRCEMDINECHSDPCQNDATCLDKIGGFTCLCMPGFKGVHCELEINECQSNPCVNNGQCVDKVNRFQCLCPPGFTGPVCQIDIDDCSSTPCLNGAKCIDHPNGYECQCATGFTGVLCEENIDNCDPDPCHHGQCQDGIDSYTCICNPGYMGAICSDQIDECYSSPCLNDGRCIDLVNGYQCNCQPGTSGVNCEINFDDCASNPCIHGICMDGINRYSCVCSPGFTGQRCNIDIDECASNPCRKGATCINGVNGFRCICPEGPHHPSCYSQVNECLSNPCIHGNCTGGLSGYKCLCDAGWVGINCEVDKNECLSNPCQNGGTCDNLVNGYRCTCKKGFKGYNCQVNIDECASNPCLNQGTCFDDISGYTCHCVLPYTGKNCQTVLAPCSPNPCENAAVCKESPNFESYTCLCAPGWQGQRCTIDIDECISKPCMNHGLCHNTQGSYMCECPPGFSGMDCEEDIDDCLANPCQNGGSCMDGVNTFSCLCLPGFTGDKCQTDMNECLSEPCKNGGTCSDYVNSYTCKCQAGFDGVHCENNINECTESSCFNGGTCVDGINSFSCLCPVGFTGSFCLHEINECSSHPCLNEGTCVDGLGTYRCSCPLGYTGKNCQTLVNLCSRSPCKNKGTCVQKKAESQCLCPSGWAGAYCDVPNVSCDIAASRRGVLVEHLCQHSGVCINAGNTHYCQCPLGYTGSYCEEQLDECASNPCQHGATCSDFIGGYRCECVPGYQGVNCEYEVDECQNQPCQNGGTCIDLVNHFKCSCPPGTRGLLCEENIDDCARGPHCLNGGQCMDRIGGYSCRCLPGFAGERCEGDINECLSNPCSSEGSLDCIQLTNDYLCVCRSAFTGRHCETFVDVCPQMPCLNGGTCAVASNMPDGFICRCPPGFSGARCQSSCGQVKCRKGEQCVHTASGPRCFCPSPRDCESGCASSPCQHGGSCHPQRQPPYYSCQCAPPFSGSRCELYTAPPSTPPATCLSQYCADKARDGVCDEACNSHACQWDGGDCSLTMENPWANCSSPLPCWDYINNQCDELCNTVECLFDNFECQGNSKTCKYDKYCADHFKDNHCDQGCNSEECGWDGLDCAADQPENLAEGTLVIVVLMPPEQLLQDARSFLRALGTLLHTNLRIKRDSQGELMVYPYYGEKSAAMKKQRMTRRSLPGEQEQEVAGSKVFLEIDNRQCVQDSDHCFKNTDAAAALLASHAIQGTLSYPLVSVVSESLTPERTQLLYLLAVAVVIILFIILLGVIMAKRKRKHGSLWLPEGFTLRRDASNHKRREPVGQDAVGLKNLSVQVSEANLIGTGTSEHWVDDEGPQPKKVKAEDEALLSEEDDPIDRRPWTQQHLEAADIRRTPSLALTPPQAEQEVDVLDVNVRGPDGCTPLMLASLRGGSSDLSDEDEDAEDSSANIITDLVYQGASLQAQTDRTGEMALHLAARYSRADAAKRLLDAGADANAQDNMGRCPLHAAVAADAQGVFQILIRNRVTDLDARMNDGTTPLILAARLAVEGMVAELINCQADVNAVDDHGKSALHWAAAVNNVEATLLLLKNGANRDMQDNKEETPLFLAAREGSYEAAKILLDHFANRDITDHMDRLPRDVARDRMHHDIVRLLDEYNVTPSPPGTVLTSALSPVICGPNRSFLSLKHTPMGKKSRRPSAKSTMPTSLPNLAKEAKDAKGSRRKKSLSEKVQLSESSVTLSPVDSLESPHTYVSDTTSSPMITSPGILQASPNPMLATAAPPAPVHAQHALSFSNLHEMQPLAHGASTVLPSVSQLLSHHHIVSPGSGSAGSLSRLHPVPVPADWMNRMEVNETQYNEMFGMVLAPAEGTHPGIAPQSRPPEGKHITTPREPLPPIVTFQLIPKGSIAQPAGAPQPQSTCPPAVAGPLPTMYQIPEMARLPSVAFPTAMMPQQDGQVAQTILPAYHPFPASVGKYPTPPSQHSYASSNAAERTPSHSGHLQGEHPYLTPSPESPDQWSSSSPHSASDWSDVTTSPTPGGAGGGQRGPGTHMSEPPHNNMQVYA

Take `COC(=O)C1(CC(C)C)C=C2C(=C(C(C)C)C(=O)C2C)CN1` (stereo not given): the composite z-score in assay [1] is 0.901; in assay [2] it was -0.241; in [3], -0.0578; in assay [4], -0.589; in [5] it was -0.507; in assay [6], 0.607. The composite z-score in assay [7] is 0.19; in assay [9], 0.315; in assay [10], -0.0603; in [11], -0.866; in assay [15] it was 0.412; in assay [17], -0.0289. The results for the composite z-score in [18], in assay [19] and in assay [20] were -1.29, -0.877 and -0.103, respectively. Besides, the z-score in [8] was 1.65 (inactive); in [12], -0.166 (inactive); in assay [13], -0.0608 (inactive); in assay [14], 1.08 (inactive); in assay [16], -0.844 (inactive).
With `C=CCOC(=O)[C@H]1[C@@H]2C(=O)O[C@@H](c3ccccc3)[C@@H](c3ccccc3)N2[C@@H](c2ccc(OCCOC(=O)[C@H]3C[C@H]4C(=O)NCC(=O)N4[C@H]3c3ccc(O)cc3)cc2)[C@]12C(=O)Nc1ccc(I)cc12`, the composite z-score was -0.309 in [1]; 1.03 in assay [2]; -0.0867 in [3]; 0.202 in assay [4]; 0.636 in [5]; 0.346 in assay [6]. Besides, the composite z-score in assay [7] was 0.869; in assay [9] it was 0.392; in [10], 0.064; in assay [11], 1.3; in assay [15], 0.871; in assay [17], -0.148. The composite z-score in assay [18] was 0.895; in assay [19], 0.672; in [20] it was -0.0531. In addition, the z-score in assay [8] is -1.35 (inactive); in assay [12], 0.203 (inactive); in assay [13] it was 0.629 (inactive); in assay [14] it was 4.17 (inactive); in assay [16], 0.47 (inactive).
Take `[N-]=[N+]=NCc1ccccc1[C@H]1OC(c2ccc(OCCCO)cc2)=N[C@@]1(Cc1ccccc1)C(=O)N1CCOCC1`: the composite z-score in assay [1] is -0.212; in assay [2], 0.768; in assay [3], 0.0232; in assay [4], 1.15; in assay [5], 1.71; in assay [6] it was 1.39. Further, the composite z-score is 1.21 in assay [7]; 1.8 in assay [9]; -0.166 in [10]; 1.46 in assay [11]; 3.51 in [15]; 0.254 in assay [17]. For the same compound, the composite z-score in assay [18] was 0.316; in [19], 1.08; in assay [20] it was 0.266. Moreover, the z-score in [8] was -0.868 (inactive); in assay [12], -2.07 (inactive); in [13], -0.21 (inactive); in [14] it was -0.0315 (inactive); in assay [16] it was -0.522 (inactive).
`COCCn1c(C(=O)N2CCCC2)cc2c1C[C@H]1CN(C(=O)c3ccccc3)[C@@](Cc3ccccc3)(C(=O)OC)[C@@H]21`: the composite z-score in [1] is 0.288; in assay [2], 1.16; in assay [3] it was 0.576; in [4] it was 0.888; in assay [5], 1.11; in assay [6], 2.16. In addition, the composite z-score in [7] came out at 1.42; in assay [9], 1.11; in assay [10] it was 0.688; in [11], 1.28; in assay [15], 3.11; in assay [17], 0.907. In addition, the composite z-score came out at 0.386 in assay [18], 0.805 in assay [19] and 0.827 in assay [20]. Besides, the z-score in [8] is 2.7 (inactive); in assay [12], 0.448 (inactive); in assay [13], 0.105 (inactive); in [14] it was 0.573 (inactive); in assay [16], 0.0508 (inactive).
In the case of `COCCOC(=O)N1C(=O)[C@@]2(c3cc(C#Cc4ccc(OC)cc4)ccc31)[C@H](c1ccc(OCCO)cc1)N1[C@H](c3ccccc3)[C@H](c3ccccc3)OC(=O)[C@H]1[C@@H]2C(=O)N1CCCCCCC1`, the composite z-score was 2.51 in [1]; 0.351 in assay [2]; 0.684 in assay [3]; 0.315 in assay [4]; 0.753 in assay [5]; 1.52 in [6]. Moreover, the composite z-score in assay [7] worked out at 1.01; in assay [9] it was 2.75; in [10] it was 2.59; in [11] it was 1.49; in assay [15], 3.3; in assay [17], 1.45. Also, the composite z-score in assay [18] worked out at 2.09; in [19] it was 0.955; in assay [20] it was 0.882. The z-score in assay [8] is -0.531 (inactive); in [12], -1.32 (inactive); in assay [13] it was -0.0066 (inactive); in assay [14], 3.2 (inactive); in [16] it was 0.106 (inactive).
